TGFb inhibitor = qHTS for Inhibitors of TGF-b; AID 588855, 2011; 1.2% of 410,000 active; Potency, µM (top dose mostly 46.1 µM), most hits filed as inhibitors; HepG2 CAGA-GFP TGF-b/SMAD3 reporter, GFP fluorescence, 18 h; TGF-beta stimulated, 500 pg/mL final; further: nearly all actives have a fitted effect of over 65% in size
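TGF-beta reporter screen: HEPG2 CAGA-GFP, 1% FBS, 500 pg/mL TGF-beta final, 18 h; per-cell GFP summed per well; curves fitted and categorized by class.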
ATXN viability = Viability Counterscreen for Primary qHTS for Inhibitors of ATXN expression; 0.49% of 400,000 active; Potency, µM (doses to about 56.7 µM), most hits filed as cytotoxic; S2 cells (HEK-293 line with an ATXN2-luciferase reporter) viability, CellTiter-Fluor protease fluorescence, 24 h; further: nearly all actives have a fitted effect of over 40% in size
ATXN2 expr inh = Primary qHTS for Inhibitors of ATXN expression; HEK-293 ATXN2-luciferase reporter, luminescence, 24 h; Potency, µM (top dose mostly 57 µM), usual class: inhibitors; 0.72% of 360,000 active; AID 1745845, 2022; further: nearly all actives have a fitted effect of over 55% in size
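qHTS (up to 57 uM final) was run with 24 h compound exposure of reporter cells at 37 °C. Each well was multiplexed: SteadyGlo luminescence measured ATXN2-luciferase expression after a fluorogenic Gly-Phe-AFC viability readout (25 uM final).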
HepG2 tox-1 = qHTS for Inhibitors of TGF-b: Cytotox Counterscreen. HepG2 CAGA-GFP viability, ATP luminescence, 18 h. Potency, µM (highest dose often 46.1 µM), usual class: cytotoxic. 0.76% of 410,000 active. AID 588856, 2011
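CellTiter-Glo luminescence gave cytotoxicity after 18 hours at 37 degrees C. The cells were HepG2 CAGA-GFP in 1% FBS DMEM, stimulated with 500 pg/mL TGF-beta after compound addition. %Activity was normalised to no-cell wells (complete cell-killing) and DMSO (no toxicity), and curves were fitted and classified.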
Six1-Eya2 blk = qHTS Assay for Inhibitors of the Six1/Eya2 Interaction. AID 651725, 2012. activity change, % (test concentration not listed). AlphaScreen GST-Six1/His-Eya2 binding, biochemical; stronger effect = lower value. Homeobox protein SIX1 (Homo sapiens) + Protein phosphatase EYA2 (Homo sapiens), …. 0.56% of 360,000 active; in the data active means activity change below about -65%; inconclusive means mostly about -30% to -63%
Target sequence (O00167 whole entry, looked up): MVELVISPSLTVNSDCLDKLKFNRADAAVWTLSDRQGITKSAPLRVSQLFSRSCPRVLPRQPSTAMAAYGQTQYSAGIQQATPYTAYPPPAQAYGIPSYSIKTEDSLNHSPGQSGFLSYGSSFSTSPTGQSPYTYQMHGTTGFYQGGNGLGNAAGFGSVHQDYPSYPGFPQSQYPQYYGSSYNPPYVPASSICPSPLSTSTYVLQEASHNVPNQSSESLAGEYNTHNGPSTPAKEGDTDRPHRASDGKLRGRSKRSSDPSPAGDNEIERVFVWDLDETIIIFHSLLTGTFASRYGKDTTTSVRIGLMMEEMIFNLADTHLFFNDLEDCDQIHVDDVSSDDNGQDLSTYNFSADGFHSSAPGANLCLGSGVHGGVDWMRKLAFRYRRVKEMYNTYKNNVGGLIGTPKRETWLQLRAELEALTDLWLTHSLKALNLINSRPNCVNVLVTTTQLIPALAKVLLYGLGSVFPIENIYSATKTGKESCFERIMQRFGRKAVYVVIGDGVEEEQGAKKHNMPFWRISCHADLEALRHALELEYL
Target sequence (Q15475 whole entry, looked up): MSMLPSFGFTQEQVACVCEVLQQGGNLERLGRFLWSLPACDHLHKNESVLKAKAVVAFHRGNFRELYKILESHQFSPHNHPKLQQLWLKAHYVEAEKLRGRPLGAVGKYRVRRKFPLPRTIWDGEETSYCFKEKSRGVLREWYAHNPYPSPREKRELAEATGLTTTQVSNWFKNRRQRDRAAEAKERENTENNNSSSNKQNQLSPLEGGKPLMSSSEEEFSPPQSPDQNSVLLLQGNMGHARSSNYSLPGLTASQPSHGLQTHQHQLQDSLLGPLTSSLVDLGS
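AlphaScreen with GST-Six1 and His-Eya2 (5X mix: 250 nM and 500 nM), glutathione donor and nickel acceptor beads; buffer 50 mM Tris pH 8.0, 300 mM NaCl, 1 mM TCEP; 1 h at 37 C in the dark.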
CtBP-E1A inh = qHTS Assay for Inhibitors of the CtBP/E1A Interaction | CtBP / adenovirus E1A interaction (AlphaScreen) | AlphaScreen GST-E1A/His-CtBP binding, 1536-well; stronger effect = lower value | activity change, % (test concentration not listed) | 0.49% of 340,000 active | AID 651724, 2012; in the data active means activity change below about -65%; inconclusive means mostly about -30% to -63%
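Steps: dispense buffer (Tris pH 8.0, NaCl 300 mM, TCEP 1 mM, BSA, Tween 20); add 5X protein mix (GST-E1A, His-CtBP, 125 nM each); pin 23 nL compound; 2 h at 37 °C, dark; add 5X beads (50 ug/mL); 1 h; read.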
TGFb confirm = qHTS for Inhibitors of TGF-b: Confirmation of Cherry Picks | Potency, µM (doses to about 46.1 µM), usual class: inhibitors | HepG2 CAGA-GFP TGF-b reporter, GFP fluorescence, 18 h; cells stimulated with TGF-beta, 500 pg/mL | shares compounds with TGFb inhibitor | 63% of 1,600 active; further: nearly all actives have a fitted effect of over 65% in size
HepG2 tox-2 = qHTS for Inhibitors of TGF-b: Cytotox Counterscreen for Cherry Picks | HepG2 CAGA-GFP viability, ATP luminescence, 18 h; cells stimulated with TGF-beta, 500 pg/mL | Potency, µM (titrated, usually from 46.1 µM), most hits filed as inhibitors | 27% of 1,600 active | shares compounds with TGFb inhibitor | AID 720535, 2013; further: nearly all actives have a fitted effect of over 70% in size
TGFb CCL64 inh = qHTS for Inhibitors of TGF-b: CCL64 Cells Orthogonal Assay for Cherry Picks | Potency, µM (doses to about 46.1 µM), usual class: inhibitors | AID 720536, 2013 | 41% of 1,600 active | CCL64 CAGA-GFP reporter, TGF-b stimulated, GFP fluorescence, 18 h | shares compounds with TGFb inhibitor; further: nearly all actives have a fitted effect of over 65% in size
TGFb COP inh = qHTS for Inhibitors of TGF-b: Hit Validation in HepG2 Cells using COP promoter. shares compounds with TGFb inhibitor. HepG2 COP-GFP TGF-b reporter, GFP fluorescence, 18 h; cells stimulated by added recombinant TGF-beta. Potency, µM (titrated, usually from 46.1 µM), actives largely listed as inhibitors. 3% of 1,600 active. AID 720537, 2013; further: nearly all actives have a fitted effect of over 70% in size
A number is an active result; - = inactive; ? = inconclusive; . = no result shown; ! = not confirmed by another sample. An excerpt weighted towards active compounds, which were near 2.8% of everything screened. Unless noted, the call rests on the fitted dose curve; in most records, active means well fitted curve in the direction sought with a large enough effect; inconclusive means small, poorly fitted or top-dose-only effect, or another doubt; inactive means no such curve, though single readings can be large; an effect the other way counts as inactive or inconclusive.

SMILES | TGFb inhibitor | ATXN viability | ATXN2 expr inh | HepG2 tox-1 | Six1-Eya2 blk | CtBP-E1A inh | TGFb confirm | HepG2 tox-2 | TGFb CCL64 inh | TGFb COP inh
Cc1ccc(CN2[C@H]3CCCC[C@@H]3OCCS2(=O)=O)cc1 | - | . | . | - | . | . | . | . | . | .
CCCCNC(=O)C1c2ccccc2OCC(=O)N1CCc1ccc(OC)c(OC)c1 (stereo not drawn) | . | - | - | . | - | - | . | . | . | .
Cc1cc(C)nc(/N=C(\N)Nc2ccc(CC(=O)OC(C)C)cc2)n1 | 10µM | - | - | - | - | - | ? | - | ? | -
Cc1nc(-c2ccc(S(=O)(=O)N3CCCN(CCc4ccccc4)CC3)s2)cs1 | 8.9µM | - | - | - | - | ? | 8.2µM | ? | ? | -
Cc1cccc(C(=O)N[C@H]2CC[C@@H](n3cc(C(=O)N4CCCC4)nn3)CC2)c1 | . | - | . | . | . | . | . | . | . | .
O=C(Nc1ccccc1C(F)(F)F)c1cnccn1 | - | - | - | - | - | - | . | . | . | .
Cc1ccc(-c2ccc(SCC(=O)Nc3ccc4c(c3)OCCO4)nn2)cc1 | 3.2µM | ? | - | - | - | - | 21µM | - | - | -
COC(=O)c1ccccc1NC1=C/C(=N\S(=O)(=O)c2cccs2)c2ccccc2C1=O | ? | 7.1µM | 4µM | - | -84! | ? | 7.3µM | 15µM | 3.3µM | 16µM
CC1CCN(C(=O)c2[nH]cnc2C(=O)NCc2ccccc2)CC1 | ? | - | - | - | - | - | - | - | - | -
CCCCn1c2ccc(F)cc2c2nnc(SCCN(CC)CC)nc21 | - | - | - | - | . | . | . | . | . | .
OCCN1CCN(CC(O)COc2ccc(Cl)cc2)CC1 (stereo not drawn) | - | - | - | - | - | - | . | . | . | .
CCOc1cc(/C=C\[N+](=O)[O-])ccc1OCC(=O)Nc1ccccc1C | 7.9µM | ? | . | 8.9µM | - | . | 2.9µM | 8.2µM | 2.9µM | ?
NC(=O)CC(NC(=O)Cc1cccc2ccccc12)c1ccc(N2CCc3ccccc3C2)c([N+](=O)[O-])c1 (stereo not drawn) | 12.6µM | 35.5µM | ? | - | - | - | ? | ? | ? | -
O=C1C=C(Nc2ccccc2)C(=O)c2ccccc21 | 4µM | ? | - | 5µM | ? | - | 6.5µM | 15µM | ? | -
CC(C)C[C@H]1CNC(=S)N1C[C@H]1CCCN1C[C@H](CC(C)C)N1C[C@H](Cc2ccc(O)cc2)N(CCc2ccccc2)C1=S | 7.1µM | 7.1µM | ? | - | - | - | ? | 21µM | 23µM | -
COCc1c(C(=O)NC2CCCC2)cnn1-c1nccc(-c2cccs2)n1 | . | - | . | . | . | . | . | . | . | .
COC(=O)c1cccc(NS(=O)(=O)c2cccs2)c1C | - | - | - | - | - | - | . | . | . | .
CC(=O)N[C@@H](CO)C(=O)N[C@@H](CC(=O)O)C(=O)N[C@@H](CCCCN)C(=O)N1CCC[C@H]1C(=O)O | . | - | - | . | . | . | . | . | . | .
CC(C)c1ccc(NC(=O)C2CCN(S(=O)(=O)c3ccc(Br)s3)CC2)cc1 | - | - | - | - | . | . | . | . | . | .
COc1ccc(CC(N)c2csc(NC(=O)Nc3ccccc3C(C)C)n2)cc1 (stereo not drawn) | 5.6µM | ? | ? | - | - | - | ? | ? | ? | ?
Cc1ccc(-n2c(=O)[nH]c3sc4c(c3c2=O)CCCC4)cc1 | - | - | - | - | . | . | . | . | . | .
Cc1ccc2cc(CN(C(=O)c3ccc4c(c3)OCO4)C3CC3)c(N(C)C)nc2c1 | . | - | . | . | . | . | . | . | . | .
NC(=O)CC(NC(=O)Cc1cccc2ccccc12)c1ccc(N2CCC(Br)CC2)c([N+](=O)[O-])c1 (stereo not drawn) | 12.6µM | ? | ? | - | - | - | ? | - | ? | -
CC[C@@]12CCCN3CCc4c(n(c5ccccc45)[C@](O)(C(=O)OC)C1)[C@H]32 | . | - | . | . | . | . | . | . | . | .
